Test results from ChEMBL document CHEMBL3988442, “University of Dundee, Small-Polar-MMV Screening Library” (2021).
The whole screen tested about 66,000 compounds, of which about 960 (1.5%) showed an effect of 50% or more. The entries come from a sample that favours strong results as a whole.

Tested on: Trypanosoma brucei
Assay: Trypanosoma brucei 72 hour study
Assay type: functional, organism-based
Set-up: scale not given: in the data most compounds retested in dose-response had high values

Structure (SMILES)	Percent Effect (30 µM, 30.03 µM) [%]	Percent Effect (30.3 µM, […]) [%]
CC(C)C(=O)NC1CC2(CCN(CC(=O)N(C)C)CC2)c2ccccc21.O=C(O)C(F)(F)F (configuration not stated)	–	-88.42
CCc1ccc(CN2C[C@@H]3COC[C@H](NS(C)(=O)=O)[C@@H]3C2)o1.O=C(O)C(F)(F)F	–	-9.462
Fc1cccc(CN2CCOC3(COCCN(CC4CC4)C3)C2)c1.O=C(O)C(F)(F)F.O=C(O)C(F)(F)F (configuration not stated)	–	-50.27
O=C(c1ccc(F)cc1)N1C[C@@H]2CN(c3ncccn3)C[C@@H]2C1	–	-32.62
Cc1ccc(CN2CCC3(CC2)CC(c2cccnc2)C(=O)N3C)o1.O=C(O)C(F)(F)F.O=C(O)C(F)(F)F (configuration not stated)	–	-49.66
CC(C)c1n[nH]c(C2CN(C(=O)Cn3ccccc3=O)CCO2)n1 (configuration not stated)	–	9.582
CC(Nc1c(F)cc(C#N)cc1F)c1cccc(S(N)(=O)=O)c1 (configuration not stated)	39.53	–
CO[C@H]1CN(C(C)C)C[C@@H]1NC(=O)Nc1cccc(SC)c1	-47.34	–
COc1ncc(-c2cc(-c3ccn(C)c3)nc(N)c2C#N)cn1	-14.16	–
Cc1cc(NC(C)c2n[nH]c(C)n2)n2nc(C)c(C)c2n1 (configuration not stated)	-65.68	–
CN1CCO[C@@H]2CN(C(=O)NCc3ccccc3)CC[C@@H]2C1.O=C(O)C(F)(F)F	–	-54.53
COCC1CN(C(=O)Nc2cc(Cl)cc(Cl)c2)CCO1 (configuration not stated)	–	-16.88
CC(C)(C)SCC(=O)NCCc1csc(N2CCCC2)n1	-0.8864	–
CC(C)Oc1cc(N2C[C@H](C3CC3)[C@@H](N)C2)nc(N)n1	88.99	–
Cn1ncc2c1CCCC2NCc1cccc(OC2CCCC2)c1 (configuration not stated)	–	65.11
Cc1cc(C(F)(F)F)nc(CCNC(C)Cn2ccnc2)n1 (configuration not stated)	-48.3	–
Cc1ccc(CN2CCC3(CC2)CN(C(=O)c2cnccn2)CCO3)o1.O=C(O)C(F)(F)F	–	-12.58
Cc1ccc2c(n1)N(CCN(C)C)CCN(C(=O)c1ccc[nH]1)C2.O=C(O)C(F)(F)F.O=C(O)C(F)(F)F	4.99	–
COCCOc1ccccc1CNCC1COC2(CCCC2)O1 (configuration not stated)	102	–
CN(C)C(=O)[C@]12CCCN(CC3CC3)C[C@H]1CN(c1ccccn1)C2.O=C(O)C(F)(F)F.O=C(O)C(F)(F)F	–	0.08001
CCCNc1cc(-c2c[nH]nc2C2CCN(C(=O)C3CCC3)C2)ccn1 (configuration not stated)	–	99.71
Cc1ccc(N2CCC(c3cc(Cc4ccccc4)n[nH]3)CC2)nn1	–	-45.15
COC1CN(C(=O)CC(C)(C)C)CCC(=O)N(C)c2ccccc21 (configuration not stated)	–	-11.06
CC(C)Nc1cc(-c2c[nH]nc2C2CCN(C(=O)C3CCC3)C2)ccn1 (configuration not stated)	–	100.4
CC(C)CS(=O)(=O)N1C[C@H]2C[C@H](C(=O)N3CCN(C)CC3)[C@@H](C1)O2.O=C(O)C(F)(F)F	–	-51.72
COc1ccccc1CC1CCCN(CCC#N)C1 (configuration not stated)	-5.815	–
CCCC(=O)N(CCCN1CCOCC1)c1nc2c(Cl)cccc2s1.Cl	–	55.71
